The full list was thinned out, with hits kept by preference.
BJeLR viability: BJeLR cell viability reduction. actives 0.64% (n = 30,000). viability loss activity score, % (test concentration not listed). BJeLR fibroblasts viability, CellTiterGlo ATP luminescence, 48 h; HRASV12, hTERT and SV40 LT/ST transformed; in the data active means viability loss activity score above about 50%;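 further: higher score means fewer live cells and less ATP luminescence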
Hedgehog inh: Sonic Hedgehog pathway inhibition. Shh-LIGHT2 Gli-luciferase reporter, 30 h. inhibition, % (no concentration beside the values). actives 2.1% (n = 22,000). AID 2313;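 active means mean inhibition across valid replicates above about 65%, limit read from the data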;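 further: pathway switched on by Shh-conditioned medium diluted 1 in 25 in low serum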
Of the large screens only hits and unclear results are named; the others gave an inactive call.

CN(C)C(=O)Oc1nnc(SCCS(=O)(=O)c2ccc(F)cc2)n1-c1ccccc1	none (no result: Hedgehog inh)
COc1ccc2c(c1OC)C(=O)O[C@H]2[C@H]1c2cc3c(cc2CCN1C)OCO3	none
CCCC(=O)O[C@@H]1[C@@H](C)[C@@]2(O)[C@@H](C=C(CO)C[C@]3(O)C(=O)C(C)=C[C@@H]23)[C@@H]2C(C)(C)[C@]12OC(=O)CCC	Hedgehog inh 70
C=CC/C=C\C/C=C\CCCCCCCc1cc(O)cc(O)c1	none (no result: BJeLR viability)
C/C=C(/C)C(=O)O[C@H]1C(C)=C2[C@H]([C@@H]1OC(=O)CCCCCCC)[C@@](C)(OC(C)=O)C[C@H](OC(=O)CCC)[C@@]1(O)[C@H]2OC(=O)[C@@]1(C)O	Hedgehog inh 103
C/C=C(\C)C(=O)OC1C(C)=C2C(C1OC(=O)CCCCCCC)C(C)(OC(C)=O)CC(OC(=O)CCC)C1(O)C2OC(=O)C1(C)O (stereo not given)	Hedgehog inh 101
C[C@H]1CC[C@@H]2[C@@H](C)[C@H]3[C@H](C[C@H]4[C@@H]5CC=C6CC(O[C@@H]7O[C@H](CO)[C@@H](O)[C@H](O[C@@H]8O[C@H](CO)[C@@H](O)[C@H](O)[C@H]8O)[C@@H]7O[C@@H]7O[C@@H](C)[C@H](O)[C@@H](O)[C@H]7O)CC[C@]6(C)[C@H]5CC[C@]34C)N2C1 (stereo not given in full)	BJeLR viability 81
COc1ccc2c(c[n+](C)c3c4cc5c(cc4ccc23)OCO5)c1OC	BJeLR viability 79
C=CC1C[N+]2([O-])CCC1CC2C(O)c1ccnc2ccc(OC)cc12 (stereo not given)	none (no result: BJeLR viability)
CC(C)n1[nH]c(=O)c2c1NC(=O)CSC2c1ccc(Br)cc1 (stereo not given)	none (no result: Hedgehog inh)
c1cncc(C2Nc3ccccc3-n3cccc32)c1 (stereo not given)	none
CCOC(=S)SCc1nc2ccccc2c(=O)n1-c1ccccc1	none (no result: Hedgehog inh)
CCOC(=O)c1c(NC(=O)C2C(C)(C)C2(C)C)sc2c1CCC2	none
CC[C@H]1CN2CC[C@H]1C[C@@H]2[C@@H](O)c1ccnc2ccc(OC)cc12	none
C[C@@H]1O[C@@H](O[C@H]2C[C@@H](O)[C@]3(CO)C4C(CC[C@]3(O)C2)[C@@]2(O)CC[C@H](C3=CC(=O)OC3)[C@@]2(C)C[C@H]4O)[C@H](O)[C@H](O)[C@H]1O (stereo not given in full)	BJeLR viability 119
COc1ccc2c(c1OC)CN1CCc3cc4c(cc3C1C2)OCO4 (stereo not given)	none
C[C@@H]1CCC/C=C/[C@H]2C[C@@H](O)C[C@@H]2[C@@H](O)/C=C\C(=O)O1	Hedgehog inh 101
COc1cc(C2c3cc4c(cc3CC3COC(=O)C32)OCO4)cc(OC)c1OC (stereo not given)	BJeLR viability 64, Hedgehog inh 80
COc1cc([C@@H]2c3cc4c(cc3[C@H](OC(C)=O)[C@H]3COC(=O)[C@@H]23)OCO4)cc(OC)c1OC	none
COc1cc([C@@H]2c3cc4c(cc3[C@@H](O)C3COC(=O)C32)OCO4)cc(OC)c1O (stereo not given in full)	BJeLR viability 50, Hedgehog inh 90
COc1ccccc1CN1CCN(Cc2ccccc2)CC1	none (no result: Hedgehog inh)
C/C=C(\C)[C@H](O)[C@H](C)/C=C(C)/C=C/C/C(C)=C/Cc1[nH]c(OC)c(OC)c(=O)c1C	none
C[C@H]1CC[C@@H]2[C@@H](C)[C@H]3[C@H](C[C@H]4[C@@H]5CC=C6C[C@@H](O[C@@H]7O[C@H](CO)[C@H](O)[C@H](O[C@@H]8O[C@H](CO)[C@@H](O)[C@H](O)[C@H]8O)[C@H]7O[C@@H]7O[C@@H](C)[C@H](O)[C@@H](O)[C@H]7O)CC[C@]6(C)[C@H]5CC[C@]34C)N2C1	none
C[C@H]1O[C@@H](O[C@H]2C[C@@H](O)[C@]3(CO)C4C(CC[C@]3(O)C2)[C@@]2(O)CC[C@H](C3=CC(=O)OC3)[C@@]2(C)C[C@H]4O)[C@@H](O)[C@@H](O)[C@H]1O (stereo not given in full)	BJeLR viability 117
O=C(c1noc2c1COc1ccccc1-2)N1CCC2(CC1)OCCO2	none (no result: Hedgehog inh)
CC1OC(O[C@H]2C[C@@H](O)[C@]3(CO)[C@H]4[C@H](O)C[C@]5(C)[C@@H](C6=CC(=O)OC6)CC[C@]5(O)[C@@H]4CC[C@]3(O)C2)C(O)C(O)C1O (stereo not given in full)	BJeLR viability 100
O=C(CCl)c1cc(Br)c(Br)s1	none
c1ccc2c(CNCCc3c[nH]c4ccccc34)cccc2c1	none
CCN1C[C@]2(C)CC[C@H](OC)[C@@]34C1[C@@]1(OCO[C@@]15C[C@H](OC)[C@H]1C[C@]3(O)[C@@H]5[C@H]1OC)[C@@H](OC(C)=O)[C@H]24	none
c1cncc(C2N=C(c3cnccn3)NN2)c1 (stereo not given)	none
COC(=O)C12CC3CC(C(C)O)C1N(CCc1c2[nH]c2ccc(OC)cc12)C3 (stereo not given)	none
